# Measured values reported in PubChem BioAssay (NCATS).
# Several values for one entry are separate records, joined by “and”; a condition that tells them apart may be missing. Equal values may be shown once. Records with an inconclusive call do not appear. Activity calls are given as the source filed them. Unless noted, the call rests on the fitted dose curve; in most records, active means well fitted curve in either direction with a large enough effect (not every such curve was filed as active); inconclusive means small, poorly fitted or top-dose-only effect, or another doubt; inactive means flat fitted curve, though single readings scatter.
# Assays:
# [1] = AP1 Signaling Pathway (AID 357); details: ME-180 AP-1-bla reporter, EGF-induced, beta-lactamase ratio, 5 h;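 further: ME-180 reporter cells stimulated with EGF at its EC50 level; on the % scale 0 is the no-effect control and ±100 the full control effect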
# Summary of the method: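 Beta-lactamase reporter under AP-1 response element, ME-180 background. Stimulus: EC50 EGF. Compound exposure 5 h, 37 °C. Detection: CCF4, 2.5 h RT, 460/530 nm. Values: AC50 from titration.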
# [2] = target: Cytochrome P450 1A2 (Homo sapiens) (UniProt P05177); assay: p450-cyp1a2 (AID 410; calls by dose curve;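 further: -100% = full effect of reference inhibitor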); details: recombinant CYP1A2, luciferin-ME demethylation, luminescence; series mostly up to 57 µM
# Chain of Cytochrome P450 1A2 (Homo sapiens) (P05177 whole entry, looked up): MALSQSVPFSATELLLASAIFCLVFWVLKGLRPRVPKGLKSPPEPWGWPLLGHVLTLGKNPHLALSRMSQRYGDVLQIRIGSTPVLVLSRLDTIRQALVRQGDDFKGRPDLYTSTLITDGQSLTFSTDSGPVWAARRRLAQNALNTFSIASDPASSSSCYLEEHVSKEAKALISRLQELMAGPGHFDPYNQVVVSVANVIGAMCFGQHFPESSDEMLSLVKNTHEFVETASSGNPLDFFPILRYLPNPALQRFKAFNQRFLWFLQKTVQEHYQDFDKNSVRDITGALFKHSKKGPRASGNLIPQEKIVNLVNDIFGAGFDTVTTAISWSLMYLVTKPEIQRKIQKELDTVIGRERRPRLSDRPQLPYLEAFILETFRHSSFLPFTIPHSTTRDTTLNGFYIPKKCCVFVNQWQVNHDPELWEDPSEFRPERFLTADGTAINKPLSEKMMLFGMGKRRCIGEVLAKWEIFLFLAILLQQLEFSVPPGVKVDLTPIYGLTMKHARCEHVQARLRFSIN
# Summary of the method: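 Luminescent demethylation readout: Luciferin-ME (100uM, equal to Km) turned over by 20nM CYP1A2 for 60 min at room temperature after NADPH regeneration addition, following 10 min compound preincubation. Normalization used 57 uM furafylline as full inhibition.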
# [3] = Stat Signaling Pathway (AID 446); details: ME-180 (cervical carcinoma) SIE beta-lactamase reporter, IL-6 stimulated, 5 h;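 further: ME-180 cervical cancer cells given 40 pM IL-6 alongside compound; SIE-controlled beta-lactamase reporter measured as 460/530 nm FRET emission ratio; on the % scale 0 is the no-effect control and ±100 the full control effect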
# Summary of the method: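 FRET read-out (405 nm excitation, 460/530 nm emission) of a beta-lactamase reporter under a STAT-inducible element in ME-180 cervical carcinoma cells. Cells with compound receive 40 pM IL-6 for 5 h. Values are normalised to AC90 stimulation and AC90 JAK-inhibitor controls.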
# [4] = target: Mitogen-activated protein kinase 10 (Mus musculus) (UniProt Q61831); assay: JNK3 AlphaScreen Assay (AID 530); details: JNK3 lysate, c-Jun phosphorylation; series mostly up to 57.1 µM;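 further: kinase came from lysate of stimulated human HepG2 cells; signal reports phosphorylation of biotinylated GST-cJun 1-79 at Ser73 with 10 µM ATP; on the % scale 0 is the no-effect control and ±100 the full control effect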
# Summary of the method: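 Phosphorylation of biotinylated GST-cJun(1-79) at Ser73 is measured by AlphaScreen proximity luminescence. Enzyme is JNK3 in HepG2 lysates activated with interleukin-1beta and tumor necrosis factor alpha; ATP is 10 uM final.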
# [5] = target: 3',5'-cyclic-AMP phosphodiesterase 4B (Homo sapiens) (UniProt Q07343); assay: qHTS Assay for Inhibitors of PDE-IV (AID 607; active means well fitted activation curve with a large enough effect in the main read-out, with a control signal flat, not every such curve was filed as active; further: % of control where 0% means no effect); details: HEK293 ACTOne CNG channel cells, membrane potential fluorescence; series mostly up to 22.9 µM
# Chain of 3',5'-cyclic-AMP phosphodiesterase 4B (Homo sapiens) (Q07343 whole entry, looked up): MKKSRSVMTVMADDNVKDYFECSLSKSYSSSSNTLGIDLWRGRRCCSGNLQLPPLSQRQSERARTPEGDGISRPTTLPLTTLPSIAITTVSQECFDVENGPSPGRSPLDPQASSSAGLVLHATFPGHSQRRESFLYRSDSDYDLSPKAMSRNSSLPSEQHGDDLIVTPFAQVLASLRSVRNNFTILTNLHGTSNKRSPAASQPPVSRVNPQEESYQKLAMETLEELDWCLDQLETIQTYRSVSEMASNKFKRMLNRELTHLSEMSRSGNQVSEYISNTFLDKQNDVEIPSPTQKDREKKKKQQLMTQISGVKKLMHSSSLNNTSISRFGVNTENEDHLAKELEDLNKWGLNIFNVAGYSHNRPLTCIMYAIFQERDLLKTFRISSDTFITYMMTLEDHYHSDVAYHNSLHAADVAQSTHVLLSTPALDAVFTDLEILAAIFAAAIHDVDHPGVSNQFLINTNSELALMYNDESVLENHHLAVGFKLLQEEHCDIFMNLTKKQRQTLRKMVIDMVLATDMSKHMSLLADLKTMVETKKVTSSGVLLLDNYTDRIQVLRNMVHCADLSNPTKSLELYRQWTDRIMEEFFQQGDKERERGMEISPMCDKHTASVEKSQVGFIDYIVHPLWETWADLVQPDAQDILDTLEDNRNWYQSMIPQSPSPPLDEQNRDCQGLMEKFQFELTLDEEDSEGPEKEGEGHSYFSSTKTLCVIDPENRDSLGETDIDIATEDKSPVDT
# Summary of the method: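 Cell-based read-out of cAMP via a modified cyclic nucleotide-gated channel and membrane potential dye (535/590 nm) in HEK293 cells expressing PDE4 endogenously. Compounds tested up to 22.9 uM final; 100 uM RO 20-1724 reference.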
# [6] = qHTS Assay for Lipid Storage Modulators (AID 1519; calls by dose curve); details: Drosophila S3 cells, BODIPY lipid droplet/cell ratio, laser cytometry, cells loaded with oleic acid; for activity change, negative = inhibition: at 25.7 µM (top of the series)
# Summary of the method: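 Cells seeded at 5,000 per well were treated with compounds over a concentration series and loaded with oleic acid (400 uM, as added). Lipid droplet fluorescence (488 nm excitation, 500-530 nm channel) was read by laser-scanning cytometry and normalized to 20 uM Triacsin C.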
# [7] = target: ATP-dependent 6-phosphofructokinase (Trypanosoma brucei brucei) (UniProt O15648); assay: qHTS Assay to Find Inhibitors of T. brucei phosphofructokinase: hit validation (AID 492961; active means well fitted curve in the direction sought with a large enough effect; an effect the other way counts as inactive or inconclusive;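 further: luminescence reports ADP formed as PFK phosphorylates fructose-6-phosphate with ATP; on the % scale 0 is the no-effect control and ±100 the full control effect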); details: T. brucei PFK, ADP-Glo luminescence; series mostly up to 24.3 µM
# Chain of ATP-dependent 6-phosphofructokinase (Trypanosoma brucei brucei) (O15648 whole entry, looked up): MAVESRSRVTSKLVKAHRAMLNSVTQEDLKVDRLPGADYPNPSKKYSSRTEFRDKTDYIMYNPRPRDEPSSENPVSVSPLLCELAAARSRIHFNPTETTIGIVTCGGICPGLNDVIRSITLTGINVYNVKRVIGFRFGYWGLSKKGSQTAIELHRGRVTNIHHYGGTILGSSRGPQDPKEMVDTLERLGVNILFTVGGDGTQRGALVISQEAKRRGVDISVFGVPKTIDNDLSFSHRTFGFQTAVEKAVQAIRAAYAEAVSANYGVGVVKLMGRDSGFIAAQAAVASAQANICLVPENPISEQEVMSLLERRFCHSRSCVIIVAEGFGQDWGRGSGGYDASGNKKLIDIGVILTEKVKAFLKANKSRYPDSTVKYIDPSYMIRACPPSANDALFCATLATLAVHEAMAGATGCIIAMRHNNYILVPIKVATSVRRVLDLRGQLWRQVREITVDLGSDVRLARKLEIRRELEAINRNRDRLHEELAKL
# Summary of the method: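 PFK 1.25 nM, F6P 0.5 mM, ATP 0.1 mM, MgCl2 5 mM, 0.1 M TEA pH 8.0, Tween20 0.01%, BSA 0.1%; 45 min RT. ADP-Glo two-step detection, luminescence. qHTS titration; curve fitting with curve-class categorization.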
# [8] = target: Ubiquitin carboxyl-terminal hydrolase 1 (Homo sapiens) (UniProt O94782); assay: Inhibitors of USP1/UAF1: Pilot qHTS (AID 504865; active means well fitted curve in the direction sought with a large enough effect; an effect the other way counts as inactive or inconclusive;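 further: rhodamine fluorescence freed from ubiquitin-rhodamine substrate followed over time; top concentration of the series differs between compounds; on the % scale 0 is the no-effect control and ±100 the full control effect; nearly all actives have a fitted effect of over 35% in size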); details: purified USP1/UAF1, Ub-rhodamine cleavage fluorescence; series mostly up to 54.9 µM
# Chain of Ubiquitin carboxyl-terminal hydrolase 1 (Homo sapiens) (O94782 whole entry, looked up): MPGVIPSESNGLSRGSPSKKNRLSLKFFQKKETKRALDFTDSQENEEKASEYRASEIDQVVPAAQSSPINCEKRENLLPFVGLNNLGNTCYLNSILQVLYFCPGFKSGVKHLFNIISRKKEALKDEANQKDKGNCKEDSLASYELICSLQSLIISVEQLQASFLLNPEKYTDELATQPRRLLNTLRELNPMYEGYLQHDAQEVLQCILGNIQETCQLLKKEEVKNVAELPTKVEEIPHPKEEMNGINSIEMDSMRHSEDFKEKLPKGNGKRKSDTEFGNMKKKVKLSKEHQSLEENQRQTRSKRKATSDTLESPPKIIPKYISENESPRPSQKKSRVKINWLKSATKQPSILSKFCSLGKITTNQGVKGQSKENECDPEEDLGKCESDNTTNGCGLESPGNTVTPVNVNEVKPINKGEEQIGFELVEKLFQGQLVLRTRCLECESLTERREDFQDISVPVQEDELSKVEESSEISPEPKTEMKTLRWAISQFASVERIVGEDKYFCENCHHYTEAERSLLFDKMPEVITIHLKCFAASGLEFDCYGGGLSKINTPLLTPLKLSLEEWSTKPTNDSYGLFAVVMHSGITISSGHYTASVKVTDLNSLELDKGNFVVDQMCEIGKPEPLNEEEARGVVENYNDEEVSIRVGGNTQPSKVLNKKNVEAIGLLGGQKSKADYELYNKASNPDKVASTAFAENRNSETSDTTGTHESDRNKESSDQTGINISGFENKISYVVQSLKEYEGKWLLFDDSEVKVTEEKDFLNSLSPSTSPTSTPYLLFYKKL
# Summary of the method: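 Enzyme-free wells gave the negative control, while test wells held 1nM USP1/UAF1 preincubated with compound for 15 min at room temperature. Ub-Rho at 150nM final started the reaction, and fluorescence at 480/540 nm was recorded kinetically.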
# [9] = target: Luciferin 4-monooxygenase (Photinus pyralis) (UniProt P08659); assay: Biochemical firefly luciferase enzyme assay for NPC (AID 624030; active means well fitted curve in the direction sought with a large enough effect; an effect the other way counts as inactive or inconclusive;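 further: purified P. pyralis luciferase at 10 nM with luciferin and ATP substrate; 0% = DMSO and -100% = full luciferase inhibition by PTC124 control; nearly all actives have a fitted effect of over 70% in size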); details: purified P. pyralis luciferase, luminescence, 5 min; series mostly up to 58.6 µM
# Chain of Luciferin 4-monooxygenase (Photinus pyralis) (P08659 whole entry, looked up): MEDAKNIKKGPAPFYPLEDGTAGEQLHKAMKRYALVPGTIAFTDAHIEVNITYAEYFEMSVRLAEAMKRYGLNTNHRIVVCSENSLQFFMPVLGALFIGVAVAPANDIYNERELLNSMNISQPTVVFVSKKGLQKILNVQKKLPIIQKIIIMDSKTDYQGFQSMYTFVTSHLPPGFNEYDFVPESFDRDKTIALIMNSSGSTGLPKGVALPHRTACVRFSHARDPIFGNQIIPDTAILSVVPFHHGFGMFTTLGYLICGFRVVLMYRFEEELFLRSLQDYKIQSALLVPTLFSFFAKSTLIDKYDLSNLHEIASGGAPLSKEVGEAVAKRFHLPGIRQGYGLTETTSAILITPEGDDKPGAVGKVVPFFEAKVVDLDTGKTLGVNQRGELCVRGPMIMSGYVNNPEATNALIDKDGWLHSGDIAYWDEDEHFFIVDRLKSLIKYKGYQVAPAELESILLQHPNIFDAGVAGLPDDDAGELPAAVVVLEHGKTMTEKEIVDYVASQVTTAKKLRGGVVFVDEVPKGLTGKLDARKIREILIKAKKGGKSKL
# Summary of the method: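 Counter-screen for direct inhibition of the luciferase enzyme by approved-drug library compounds, run at 10 nM enzyme in 50 mM Tris acetate (final). Luminescence was read within 5 min of enzyme-buffer addition and normalized to PTC124 versus DMSO (0%).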
# [10] = qHTS profiling for inhibitors of Plasmodium falciparum proliferation (AID 504749; active means well fitted curve in the direction sought with a large enough effect; an effect the other way counts as inactive or inconclusive;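 further: 0% = DMSO vehicle and full inhibition = artemisinin control; nearly all actives have a fitted effect of over 60% in size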); details: P. falciparum in erythrocytes, SYBR Green DNA, 72 h, at 12.8 µM (top of the series)
# Summary of the method: (§1)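 Quantitative HTS: compounds pinned into medium, infected erythrocytes added (0.3% parasitemia, 2.5% hematocrit), 72 h culture at 37 C under 5% CO2. Saponin/Triton lysis with SYBR Green I, overnight RT, then fluorescence read.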
# [11] = test system: CP238; assay: as above; details: P. falciparum in erythrocytes, SYBR Green DNA, 72 h; series mostly up to 12.8 µM
# Summary of the method: as §1
# [12] = test system: CP262; assay: as above; details: P. falciparum in erythrocytes, SYBR Green DNA, 72 h; series mostly up to 12.8 µM
# Summary of the method: as §1
# [13] = test system: CP325; assay: as above; details: P. falciparum in erythrocytes, SYBR Green DNA, 72 h; series mostly up to 12.8 µM
# Summary of the method: as §1
# [14] = test system: ECU; assay: as above; details: P. falciparum in erythrocytes, SYBR Green DNA, 72 h; series mostly up to 12.8 µM
# Summary of the method: as §1
# [15] = test system: FAB9; assay: as above; details: P. falciparum in erythrocytes, SYBR Green DNA, 72 h; series mostly up to 12.8 µM
# Summary of the method: as §1
# [16] = test system: HB3; assay: as above; details: P. falciparum in erythrocytes, SYBR Green DNA, 72 h; series mostly up to 12.8 µM
# Summary of the method: as §1
# [17] = test system: JCK; assay: as above; details: P. falciparum in erythrocytes, SYBR Green DNA, 72 h; series mostly up to 12.8 µM
# Summary of the method: as §1
# [18] = NFAT Signaling Pathway (AID 444); details: Jurkat NFAT-bla M1, carbachol, beta-lactamase ratio, 5 h
# Summary of the method: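 Jurkat cells carrying an NFAT-driven β-lactamase reporter and co-transfected muscarinic M1 receptor were treated with compound plus carbachol (1 uM final, an EC50 level) for 5 h at 37 °C. CCF4 loading followed for 1 h at RT; 460/530 nm ratio gave %activity.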
# [19] = target: Glucocorticoid receptor (Homo sapiens) (UniProt P04150); assay: GR-GFP Redistribution (AID 450;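 active means compounds whose dose series gives a full or clear partial fitted curve of increased nuclear translocation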; further: potency means the concentration at half of the fitted maximal effect); details: U2OS GR-GFP nuclear translocation, laser cytometry, 2 h
# Chain of Glucocorticoid receptor (Homo sapiens) (P04150 whole entry, looked up, the tested form may be a part): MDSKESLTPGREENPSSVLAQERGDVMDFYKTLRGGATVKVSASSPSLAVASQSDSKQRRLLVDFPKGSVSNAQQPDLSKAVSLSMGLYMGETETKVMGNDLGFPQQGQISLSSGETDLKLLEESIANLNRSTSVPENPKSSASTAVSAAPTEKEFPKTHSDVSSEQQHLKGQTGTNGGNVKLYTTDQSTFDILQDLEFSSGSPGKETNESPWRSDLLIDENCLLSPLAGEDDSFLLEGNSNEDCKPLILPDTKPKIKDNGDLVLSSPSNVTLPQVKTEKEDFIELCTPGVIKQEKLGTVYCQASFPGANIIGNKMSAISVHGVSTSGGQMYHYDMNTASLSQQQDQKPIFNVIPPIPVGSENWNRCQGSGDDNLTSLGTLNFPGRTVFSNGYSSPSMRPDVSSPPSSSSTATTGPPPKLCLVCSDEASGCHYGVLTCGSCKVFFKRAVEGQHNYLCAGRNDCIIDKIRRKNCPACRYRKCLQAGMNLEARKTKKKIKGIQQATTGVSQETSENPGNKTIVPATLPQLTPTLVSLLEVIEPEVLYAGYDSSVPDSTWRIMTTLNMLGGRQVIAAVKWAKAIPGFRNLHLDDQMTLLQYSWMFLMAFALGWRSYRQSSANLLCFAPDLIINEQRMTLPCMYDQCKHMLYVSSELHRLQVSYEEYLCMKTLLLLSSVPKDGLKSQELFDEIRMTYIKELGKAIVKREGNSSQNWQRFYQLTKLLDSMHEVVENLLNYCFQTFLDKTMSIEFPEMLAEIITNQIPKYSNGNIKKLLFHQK
# [20] = target: Glucocorticoid receptor (Homo sapiens) (UniProt P04150); assay: GR-EFC Redistribution (AID 451; calls by dose curve; further: potency means the concentration at half of the fitted maximal effect); details: CHO-K1 GR-EFC translocation, beta-gal luminescence, 2 h
# Summary of the method: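 CHO-K1 cells stably expressing nuclear-localized β-gal enzyme acceptor and GR fused C-terminally to the enzyme donor fragment; ligand-driven nuclear translocation restores β-gal by complementation. Compounds titrated up to 46 uM final, 2 h at 37 °C; luminescence read.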
# [21] = measured here: cell count channel max response
# [22] = measured here: lipid channel max response
# [23] = at 7.69 µM (top of the series) unless noted
structure (smiles),measurement,setting,value
C[C@@H](CN(C)C)CN1c2ccccc2CCc2ccccc21,"activity change, negative = inhibition",[1]; at 17.2 µM (top of the series),77.9% [activator] (active)
same,"activity change, negative = inhibition",[1]; at 38 µM (top of the series),90.9% [activator] (active)
same,Potency,[2],inactive
same,"activity, negative = inhibition",[3]; at 17.2 µM (top of the series),1.59% (inactive)
same,"activity, negative = inhibition",[3]; at 38 µM (top of the series),-7% (inactive)
same,Potency,[4],inactive
same,Potency,[5],inactive
same,"activity change, negative = inhibition",[6],-5.99% (inactive)
same,max response,[6]; [21],-11.8%
same,max response,[6]; [22],-16.4%
same,outcome,[7],inactive
same,Potency,[8],inactive
same,outcome,[9],inactive
same,"activity, negative = inhibition",[10]; parasite line A,-6.2% (inactive)
same,Potency,[11],inactive
same,Potency,[12],inactive
same,Potency,[13],inactive
same,Potency,[14],inactive
same,Potency,[15],inactive
same,Potency,[16],inactive
same,Potency,[17],inactive
CN(Cc1cnc2nc(N)nc(N)c2n1)c1ccc(C(=O)N[C@H](CCC(=O)O)C(=O)O)cc1,"activity change, negative = inhibition",[1]; at 17.2 µM (top of the series),13.9% (inactive)
same,"activity change, negative = inhibition",[1]; at 38 µM (top of the series),2.91% (inactive) and 5.9% (inactive)
same,Potency,[2],inactive
same,"activity change, negative = inhibition",[18]; at 17.2 µM (top of the series),-38.1% (inactive)
same,"activity change, negative = inhibition",[18]; at 38 µM (top of the series),-4.84% (inactive) and 12.6% (inactive)
same,"activity, negative = inhibition",[3]; at 17.2 µM (top of the series),8.48% (inactive)
same,"activity, negative = inhibition",[3]; at 38 µM (top of the series),-1.61% (inactive) and 15.7% (inactive)
same,Potency,[4],inactive
same,Potency,[5],inactive
same,"activity change, negative = inhibition",[6],0.922% (inactive)
same,max response,[6]; [21],-1.52%
same,max response,[6]; [22],-2.14%
CC(C)(Oc1ccc([C@@H]2CC2(Cl)Cl)cc1)C(=O)O,"activity change, negative = inhibition",[1]; at 17.2 µM (top of the series),-1.19% (inactive)
same,"activity change, negative = inhibition",[1]; at 38 µM (top of the series),-10.2% (inactive)
same,Potency,[2],inactive
same,"activity change, negative = inhibition",[18]; at 17.2 µM (top of the series),-16.8% (inactive)
same,"activity change, negative = inhibition",[18]; at 38 µM (top of the series),-7.66% (inactive)
same,"activity, negative = inhibition",[3]; [23],-2.06% [at 17.2 µM] (inactive)
same,Potency,[19],> 46 µM (inactive) and > 20.6 µM (inactive)
same,Potency,[20],> 46 µM (inactive) and > 20.6 µM (inactive)
same,Potency,[4],inactive
same,Potency,[5],inactive
same,"activity change, negative = inhibition",[6],-0.371% (inactive)
same,max response,[6]; [21],-16.1%
same,max response,[6]; [22],-15.2%
same,Potency,[8],inactive
COc1c(O)cc2c(c1O)[C@@H]1O[C@@H](CO)[C@@H](O)[C@@H](O)[C@@H]1OC2=O,"activity change, negative = inhibition",[1]; [23],9.85% [at 17.2 µM] (inactive)
same,Potency,[2],inactive
same,"activity change, negative = inhibition",[18]; [23],4.01% [at 17.2 µM] (inactive)
same,"activity, negative = inhibition",[3]; [23],-7.81% [at 17.2 µM] (inactive)
same,Potency,[19],> 20.6 µM (inactive)
same,Potency,[20],> 20.6 µM (inactive)
same,Potency,[4],inactive
same,Potency,[5],inactive
same,"activity change, negative = inhibition",[6],-2.39% (inactive)
same,max response,[6]; [21],-8.82%
same,max response,[6]; [22],-7.08%
same,outcome,[7],inactive
same,Potency,[8],inactive
same,outcome,[9],inactive
same,"activity, negative = inhibition",[10]; parasite line A,5.83% (inactive)
same,"activity, negative = inhibition",[10]; parasite line B,11.9% (inactive)
same,Potency,[11],inactive
same,Potency,[12],inactive
same,Potency,[13],inactive
same,Potency,[14],inactive
same,Potency,[15],inactive
same,Potency,[16],inactive
same,Potency,[17],inactive
C[C@@H](C(=O)O)c1cccc(C(=O)c2ccccc2)c1,"activity change, negative = inhibition",[1]; at 17.2 µM (top of the series),5.98% (inactive)
same,"activity change, negative = inhibition",[1]; at 38 µM (top of the series),9.29% (inactive)
same,"activity change, negative = inhibition",[18]; at 17.2 µM (top of the series),5.64% (inactive)
same,"activity change, negative = inhibition",[18]; at 38 µM (top of the series),19.5% (inactive)
same,"activity, negative = inhibition",[3]; at 17.2 µM (top of the series),6.92% (inactive)
same,"activity, negative = inhibition",[3]; at 38 µM (top of the series),4.82% (inactive)
same,Potency,[4],inactive
same,Potency,[5],inactive
same,"activity change, negative = inhibition",[6],-0.218% (inactive)
same,max response,[6]; [21],11.1%
same,max response,[6]; [22],10.1%
same,outcome,[7],inactive
same,Potency,[8],inactive
same,outcome,[9],inactive
